Calls of active or inactive are those of the source. Unless noted, the rule behind the calls is not given here.
What was measured:
[1] = system: Wnt5a (protein binding on small-molecule microarray); test: small molecules binding Wnt5a protein – biophysical, small-molecule microarray, 635/667 nm fluorescence, primary screen (AID 1142); conditions: 635 nm fluorescence, higher = more signal;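 note: fluorescence read at 667 nm with signal to noise per printed feature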
[2] = ATP-based viability of Huh7 replicon cells – cell-based, CellTiter-Glo luminescence, basal, 48 h, cytotoxicity control for HCV replication inhibitor project, primary screen (AID 1143); conditions: higher = more signal, called active from +8 up or from −8 down;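 note: Huh7 hepatoma cells carrying a hepatitis C replication reporter with no stimulus; test concentration not given here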
[3] = Pseudomonas biofilm growth suppression – PAO1 strain, BacTiter-Glo luminescence, LB-PBS, primary screen (AID 1144); conditions: P. aeruginosa PAO1 biofilm, 12 h, higher = more signal
[4] = basal CRE-LacZ reporter activity in PC12 – cell-based, unstimulated, primary screen (AID 1145); conditions: no forskolin, luminescence, 4.5 h, higher = more signal, called active from +8 up or from −8 down
[5] = forskolin-driven CRE-LacZ activity in PC12 – cell-based, CRE-LacZ reporter, forskolin-stimulated, primary screen (AID 1146); conditions: luminescence, 4.5 h, higher = more signal, called active from +8 up or from −8 down;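 note: PC12 cells with 6xCRE LacZ reporter stimulated by forskolin 10 µM; beta-galactosidase reporter signal reflecting CREB driven transcription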
[6] = target: Streptavidin (Streptomyces avidinii) (UniProt P22629); test: compounds binding control protein streptavidin – biophysical, small-molecule microarray, 635/667 nm fluorescence, artefact control for SMM compound annotation, primary screen (AID 1147); conditions: higher = more signal;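 note: signal reflects streptavidin binding to arrayed compounds as a control protein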
Chain of Streptavidin (Streptomyces avidinii) (P22629 whole entry, looked up): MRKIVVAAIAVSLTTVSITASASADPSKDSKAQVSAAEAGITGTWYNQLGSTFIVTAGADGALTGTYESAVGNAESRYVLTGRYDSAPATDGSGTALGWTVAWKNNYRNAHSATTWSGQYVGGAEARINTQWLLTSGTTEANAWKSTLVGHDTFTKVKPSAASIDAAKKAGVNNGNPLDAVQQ

[7] = probe aInhba binding on compound microarray – biochemical, small-molecule microarray, 635/667 nm fluorescence, primary screen (AID 1148); conditions: higher = more signal;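 note: score merges 667nm spot fluorescence with signal-to-noise for antibody binding to printed compounds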
[8] = target: Torsin-1A (Homo sapiens) (UniProt O14656); test: TOR1A wild-type binding on microarray – cell lysate, small-molecule microarray, lysate, 635/667 nm, primary screen (AID 1149); conditions: COS7 hTOR1A-WT lysate, 635 nm fluorescence, higher = more signal
Chain of Torsin-1A (Homo sapiens) (O14656 whole entry, looked up): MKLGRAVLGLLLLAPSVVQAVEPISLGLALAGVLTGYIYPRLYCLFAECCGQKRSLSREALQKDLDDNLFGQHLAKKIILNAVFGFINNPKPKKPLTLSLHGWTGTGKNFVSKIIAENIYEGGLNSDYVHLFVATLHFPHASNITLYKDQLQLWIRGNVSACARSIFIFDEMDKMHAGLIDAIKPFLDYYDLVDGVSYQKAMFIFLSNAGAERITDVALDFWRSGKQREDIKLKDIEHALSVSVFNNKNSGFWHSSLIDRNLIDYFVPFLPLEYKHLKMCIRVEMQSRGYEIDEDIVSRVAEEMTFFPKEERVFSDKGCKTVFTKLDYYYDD

[9] = target: Torsin-1A (Homo sapiens) (UniProt O14656); test: torsin A mutant lysate binding on microarrays – cell lysate, small-molecule microarray, COS7 lysate, 635/667 nm fluorescence, primary screen (AID 1150); conditions: COS7 hTOR1A mutant lysate, 635 nm fluorescence, higher = more signal;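 note: score pools 667 nm emission and signal to noise measuring lysate protein binding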
[10] = system: Sonic hedgehog protein (Shh); test: Sonic hedgehog microarray binding compounds – biochemical, small-molecule microarray, 635/667 nm fluorescence, primary screen (AID 1151); conditions: 635 nm fluorescence, higher = more signal;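 note: Shh protein binding to compounds spotted on small-molecule microarray slides; score combines spot fluorescence intensity with signal-to-noise across triplicate slides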
[11] = optical density shifts of acrAB sulA E. coli – strain DRC41, OD650, 48 h, E. coli filamentation inducer project, primary screen (AID 1152); conditions: higher = more signal, called active from +8 up or from −8 down;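 note: E. coli MC1000 strain DRC41 lacking acrAB efflux pump and sulA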
[12] = probe aLefty1 binding on compound microarray – biochemical, small-molecule microarray, 635/667 nm fluorescence, primary screen (AID 1153); conditions: higher = more signal;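 note: score merges spot fluorescence with signal-to-noise ratio from the scanned slide images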
[13] = plasmodial surface anion channel blockers, osmotic lysis – cell-based, P. falciparum Indochina, OD700, 1 h, primary screen (AID 1154); conditions: P. falciparum Indochina infected RBC osmotic lysis, higher = more signal, called active from +8 up or from −8 down
[14] = plasmodial surface anion channel blockers, osmotic lysis – cell-based, P. falciparum Indochina, OD700, 2 h, primary screen (AID 1155);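 note: lysis reports solute entry through the parasite surface anion channel PSAC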; conditions: P. falciparum Indochina infected erythrocytes, higher = more signal, called active from +8 up or from −8 down
[15] = changes in parasitized red cell lysis, either direction – P. falciparum Indochina, OD700, 3 h, PSAC antagonist project, primary screen (AID 1156); conditions: P. falciparum-infected erythrocytes, osmotic lysis, higher = more signal, called active from +8 up or from −8 down
[16] = plasmodial surface anion channel blockers, osmotic lysis – cell-based, P. falciparum Indochina, OD700, 18 h, primary screen (AID 1157); conditions: P. falciparum Indochina infected erythrocytes, osmotic lysis OD700, 18 h; higher = more signal, called active from +8 up or from −8 down
[17] = S6 kinase pathway phospho-S6 level changes – cell-based, A549, cytoblot, luminescence, serum-stimulated, primary screen (AID 1158); conditions: 5 h, higher = more signal;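 note: serum-stimulated A549 lung adenocarcinoma cells; signal is phosphorylated S6 detected by cytoblot immunostaining with HRP secondary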
[18] = target: NADPH oxidase 2 (Homo sapiens) (UniProt P04839); test: compounds shifting NOX2 Amplex Red fluorescence – cell-based, HEK293-NOX2, PMA-stimulated, NOX inhibitor project, primary screen (AID 1159); conditions: 45 min, higher = more signal, called active from +8 up or from −8 down; note: test concentration not given here
Chain of NADPH oxidase 2 (Homo sapiens) (P04839 whole entry, looked up): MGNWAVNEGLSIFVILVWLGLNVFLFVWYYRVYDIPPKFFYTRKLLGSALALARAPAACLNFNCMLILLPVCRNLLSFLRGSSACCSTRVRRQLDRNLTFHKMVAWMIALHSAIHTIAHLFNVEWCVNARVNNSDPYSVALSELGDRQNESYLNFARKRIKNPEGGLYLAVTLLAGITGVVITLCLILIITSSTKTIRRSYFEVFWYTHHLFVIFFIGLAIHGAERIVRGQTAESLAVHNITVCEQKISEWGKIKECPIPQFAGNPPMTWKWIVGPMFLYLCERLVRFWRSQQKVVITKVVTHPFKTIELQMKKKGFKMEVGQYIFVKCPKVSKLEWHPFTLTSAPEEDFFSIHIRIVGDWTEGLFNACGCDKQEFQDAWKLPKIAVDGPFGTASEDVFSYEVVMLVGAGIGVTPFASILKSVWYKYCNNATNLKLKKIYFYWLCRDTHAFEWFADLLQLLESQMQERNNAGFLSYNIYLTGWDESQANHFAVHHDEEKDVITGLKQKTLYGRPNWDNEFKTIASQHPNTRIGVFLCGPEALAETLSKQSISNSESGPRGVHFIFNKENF

[19] = target: NADPH oxidase 4 (Homo sapiens) (UniProt Q9NPH5); test: compounds shifting NOX4 Amplex Red fluorescence – cell-based, HEK293-NOX4, tetracycline-induced, NOX inhibitor project, primary screen (AID 1160); conditions: HEK293-NOX4, Amplex Red H2O2 fluorescence, 45 min; higher = more signal, called active from +8 up or from −8 down
Chain of NADPH oxidase 4 (Homo sapiens) (Q9NPH5 whole entry, looked up): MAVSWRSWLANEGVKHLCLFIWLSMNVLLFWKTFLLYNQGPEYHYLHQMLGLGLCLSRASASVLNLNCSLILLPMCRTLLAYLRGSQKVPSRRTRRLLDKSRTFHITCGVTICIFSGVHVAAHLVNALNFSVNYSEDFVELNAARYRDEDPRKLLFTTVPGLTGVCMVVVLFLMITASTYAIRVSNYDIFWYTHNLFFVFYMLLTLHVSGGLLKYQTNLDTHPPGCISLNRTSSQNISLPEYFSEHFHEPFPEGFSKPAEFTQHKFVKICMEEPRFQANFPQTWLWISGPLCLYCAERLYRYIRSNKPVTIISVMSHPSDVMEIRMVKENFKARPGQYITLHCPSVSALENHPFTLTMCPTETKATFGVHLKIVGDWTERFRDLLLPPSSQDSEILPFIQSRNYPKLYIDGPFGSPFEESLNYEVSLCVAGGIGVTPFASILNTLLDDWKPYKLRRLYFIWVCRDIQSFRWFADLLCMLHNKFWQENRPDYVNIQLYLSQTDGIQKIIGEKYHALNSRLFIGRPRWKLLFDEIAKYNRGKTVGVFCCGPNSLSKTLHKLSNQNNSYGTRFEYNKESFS

[20] = target: NADPH oxidase 5 (Homo sapiens) (UniProt Q96PH1); test: compounds shifting NOX5 Amplex Red fluorescence – cell-based, HEK293-NOX5, NOX inhibitor project, primary screen (AID 1161); conditions: HEK293-NOX5, ionomycin, 45 min, higher = more signal
Chain of NADPH oxidase 5 (Homo sapiens) (Q96PH1 whole entry, looked up): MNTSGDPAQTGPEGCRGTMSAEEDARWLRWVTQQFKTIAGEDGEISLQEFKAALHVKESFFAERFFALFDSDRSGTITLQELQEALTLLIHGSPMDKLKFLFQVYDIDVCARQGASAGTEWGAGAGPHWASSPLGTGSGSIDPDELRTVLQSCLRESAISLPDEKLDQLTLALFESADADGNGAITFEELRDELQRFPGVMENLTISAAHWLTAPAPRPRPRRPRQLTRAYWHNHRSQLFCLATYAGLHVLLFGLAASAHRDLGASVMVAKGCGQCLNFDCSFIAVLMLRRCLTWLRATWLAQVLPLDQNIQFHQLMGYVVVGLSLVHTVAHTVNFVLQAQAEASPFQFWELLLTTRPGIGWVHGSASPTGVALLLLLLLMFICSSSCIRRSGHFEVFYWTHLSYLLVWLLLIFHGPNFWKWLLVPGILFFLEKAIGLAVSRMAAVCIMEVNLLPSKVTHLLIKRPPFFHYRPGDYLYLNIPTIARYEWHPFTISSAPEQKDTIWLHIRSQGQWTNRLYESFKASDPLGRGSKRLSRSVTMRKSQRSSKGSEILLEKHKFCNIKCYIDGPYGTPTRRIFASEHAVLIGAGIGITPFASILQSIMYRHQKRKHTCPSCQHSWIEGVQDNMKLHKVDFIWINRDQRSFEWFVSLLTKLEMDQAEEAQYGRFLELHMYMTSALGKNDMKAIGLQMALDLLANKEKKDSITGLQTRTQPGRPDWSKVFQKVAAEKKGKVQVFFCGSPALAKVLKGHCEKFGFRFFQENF

Structure (SMILES)	composite z-score [1]	z-score [2]	z-score [3]	z-score [4]	z-score [5]	composite z-score [6]	composite z-score [7]	composite z-score [8]	composite z-score [9]	composite z-score [10]	z-score [11]	composite z-score [12]	z-score [13]	z-score [14]	z-score [15]	z-score [16]	z-score [17]	z-score [18]	z-score [19]	z-score [20]
CC(C)C[C@@H]1NC(=O)[C@H](CC(C)C)NC(=O)[C@@]23C(=O)N[C@@H](Cc4ccccc4)C2[C@H](C)[C@@]2(C)O[C@H]2C3/C=C/CC/C=C/CNC1=O (stereo not given in full)	-0.048	-3.54 (inactive)	-1.16 (inactive)	0.126 (inactive)	-0.792 (inactive)	1.3	-0.128	0.382	0.29	1.14	-0.239 (inactive)	0.0275	1.7 (inactive)	0.627 (inactive)	1.33 (inactive)	0.575 (inactive)	-0.0044	0.123 (inactive)	0.349 (inactive)	-1.62
C=CCC(OC(C)=O)[C@@H]1[C@@H](N(Cc2cccc3ccccc23)C(=O)Cc2ccc(F)cc2)c2cc(OCCCO)ccc2N1C(=O)Cc1ccc2ccccc2c1 (stereo not given in full)	-0.0893	-0.288 (inactive)	-0.688 (inactive)	-0.36 (inactive)	1.17 (inactive)	-0.11	-0.101	-0.52	0.169	0.332	0.576 (inactive)	-0.0162	1.71 (inactive)	0.605 (inactive)	-0.0952 (inactive)	0.434 (inactive)	0.163	-0.606 (inactive)	0.626 (inactive)	0.765
CC(C)[Si](OCC[C@H]1O[C@]2(C(=O)N(Cc3ccccc3)c3ccccc32)[C@@H](C)[C@@H]1[Si](C)(C)O)(C(C)C)C(C)C	0.0427	-0.555 (inactive)	0.735 (inactive)	0.223 (inactive)	-0.242 (inactive)	-0.0546	-0.171	0.399	-0.131	0.255	0.65 (inactive)	-0.193	0.914 (inactive)	0.799 (inactive)	0.226 (inactive)	0.403 (inactive)	0.158	0.999 (inactive)	-0.328 (inactive)	0.523
COC(=O)[C@@]1(Cc2ccccc2CN=[N+]=[N-])N=C(c2ccc(OCCCO)cc2)O[C@H]1c1ccccc1N=[N+]=[N-]	0.54	-3.9 (inactive)	-0.174 (inactive)	2.28 (inactive)	-0.505 (inactive)	-0.104	-0.0645	-1.42	-0.855	1.77	-0.55 (inactive)	0.495	26.8 (active)	16.8 (active)	1.76 (inactive)	2.33 (inactive)	0.166	-1.2 (inactive)	1.25 (inactive)	0.841
CCCC=C(CCC)[C@@H](NC(=O)c1ccc(C(F)(F)F)cc1)c1ccccc1	-0.191	-3.91 (inactive)	-0.383 (inactive)	0.962 (inactive)	-0.0536 (inactive)	0.233	0.208	0.518	0.199	-0.634	-1.25 (inactive)	0.718	0.666 (inactive)	-0.96 (inactive)	0.394 (inactive)	-1.05 (inactive)	1.47	-3.96 (inactive)	-3.71 (inactive)	-3.65
C=CCOC(=O)[C@@H]1[C@H]2C(=O)O[C@H](c3ccccc3)[C@H](c3ccccc3)N2[C@H](c2ccc(OCCOC(=O)[C@H]3C[C@H]4C(=O)N[C@@H](CCCCNC(C)=O)C(=O)N4[C@H]3c3ccc(O)cc3)cc2)[C@@]12C(=O)Nc1ccc(I)cc12	0.728	-0.317 (inactive)	0.645 (inactive)	0.549 (inactive)	0.906 (inactive)	0.0984	0.0073	1.32	1.29	2.07	-0.725 (inactive)	0.325	2.99 (inactive)	1.92 (inactive)	0.855 (inactive)	1.23 (inactive)	1.3	2.16 (inactive)	1.27 (inactive)	1.64
COCCOC(=O)N1C(=O)[C@@]2(c3cc(C#CC4=CCCCC4)ccc31)[C@H](C(=O)NC[C@H](O)c1ccccc1)[C@H]1C(=O)O[C@H](c3ccccc3)[C@H](c3ccccc3)N1[C@@H]2c1ccc(OCCO)cc1	0.374	-2.96 (inactive)	0.329 (inactive)	0.0776 (inactive)	1.2 (inactive)	0.855	0.0446	0.481	0.0642	2.05	-0.999 (inactive)	0.197	3.71 (inactive)	2.15 (inactive)	-0.681 (inactive)	1.05 (inactive)	0.0766	1.54 (inactive)	1.17 (inactive)	1.59
COCCOC(=O)N1C(=O)[C@@]2(c3cc(C#CCCO)ccc31)[C@H](c1ccc(OCCO)cc1)N1[C@H](c3ccccc3)[C@H](c3ccccc3)OC(=O)[C@H]1[C@@H]2C(=O)NC[C@H](O)c1ccccc1	0.619	-2.79 (inactive)	-0.668 (inactive)	-1.42 (inactive)	-0.137 (inactive)	0.427	0.0183	0.703	1.16	1.7	1.04 (inactive)	-0.0054	2.48 (inactive)	1.1 (inactive)	0.68 (inactive)	0.678 (inactive)	0.75	2.04 (inactive)	0.385 (inactive)	0.419

Reference: PubChem BioAssay
